# Results with a measured potency or affinity are listed apart. Active and inactive are the calls of the source. How the calls were made is not given here.
# Biological target: KSHV LANA C-terminal domain (residues 932-1162) binding to LBS DNA (UniProt O40947)
# Test: KSHV LANA DNA-binding disruption – biochemical, fluorescence polarization, cherry-picked samples, dose response (AID 504725)
row,Structure (SMILES),outcome
1,Cn1c(=O)oc2cc(S(=O)(=O)CCC(=O)N3CCN(c4ccccc4F)CC3)ccc21,inactive
2,COc1cccc2[nH]c(C(=O)NC(C)c3ccccc3)cc12 (stereo not drawn),inactive
3,CN(Cc1cnc2nc(N)nc(N)c2n1)c1ccc(C(=O)NC(CCC(=O)O)C(=O)O)cc1 (stereo not drawn),inactive
4,CCCc1nc(NCc2ccccn2)c2nnn(Cc3ccccc3F)c2n1,inactive
5,Cn1cc(C(=O)c2ccc(Cl)cc2Cl)cc1C(=O)N/N=C(\N)COc1ccccc1,inactive
6,Nc1nc(-c2ccc(C(=O)O)cc2)cs1,inactive
7,CCn1c(=O)c(C(=O)NCCN2CCCCC2)c(O)c2ccccc21,inactive
8,O=c1nc(N2CCOCC2)ccn1-c1nc(-c2ccccc2)sc1-c1ccccc1,inactive
9,CSc1nc(SC(C)C(=O)O)c2c3c(sc2n1)COC(C)(C)C3 (stereo not drawn),inactive
10,Cc1noc(C)c1CSCC(=O)Nc1nc2c(F)cc(F)cc2s1,inactive
11,Cc1cc(C)n(CC(=O)NNC(=O)CC(C)c2ccccc2)n1 (stereo not drawn),inactive
12,COc1[nH]c(/N=C/c2ccccc2)c(C#N)c1C#N,inactive
13,O=C1CCCC2=C1C(c1ccc(O)c(O)c1)Nc1ccc3ncccc3c12 (stereo not drawn),inactive
14,Nc1ccccc1C(=O)N1O[C@@H]2C=C[C@H]1CC2,inactive
15,COc1ccc(C(=O)N/N=C/c2ccc(OC)c(COc3ccccc3)c2)cc1,inactive
16,CSc1ncccc1C(=O)OCCCC(=O)c1ccc(F)cc1,inactive
17,CC1CCCN(C(=O)C(=O)c2cn(CC(=O)N3CCCCCC3)c3ccccc23)C1 (stereo not drawn),inactive
18,CC(=O)N/C(=C/c1ccc(OS(=O)(=O)c2ccc(C)cc2)cc1)C(=O)Nc1ccc(C(=O)O)cc1,inactive
19,NNc1nnc2c3cc(F)ccc3n(Cc3ccccc3)c2n1,inactive
20,CCOC(=O)C1(Cc2cccc(F)c2)CCN(Cc2c(C)nn(CC)c2C)CC1,inactive
21,COc1ccc(NC(=O)CN(C)CC(=O)Nc2ccc(N3CCOCC3)cc2)c([N+](=O)[O-])c1,inactive
22,Cc1cc2nc(SCCN3CCOCC3)[nH]c2cc1C,inactive
23,Cc1cc(/C=N/Nc2ccc([N+](=O)[O-])cn2)c(C)n1-c1cccc(C(=O)O)c1,inactive
24,CCOc1ccc(Nc2ccc(N)c(S(=O)(=O)O)c2)cc1,inactive

row,Structure (SMILES),outcome
1,COc1ccc(OCC(=O)N2CCN(c3cccc(C(F)(F)F)c3)CC2)cc1,inactive
2,CCCCn1c(N)c(N(CCOC)C(=O)c2cc(C)oc2C)c(=O)[nH]c1=O,inactive
3,O=C1CN=C(Nc2ccccc2Cl)N1Cc1ccc2c(c1)OCO2,inactive
4,COC(=O)\C(C(C)=O)=C(/C=C/C=C/C=C/N(C)C)N(C)C,inactive
5,Cc1ccc(S(=O)(=O)/N=C2/C=C(Sc3ncn[nH]3)C(=O)c3ccccc32)cc1,inactive
6,CC(C)c1ccc(NC(=O)Cn2c(=O)oc3cccnc32)cc1,inactive
7,COc1cccc(OCCCn2cc(/C=C3/C(=N)N4C=C(C)SC4=NC3=O)c3ccccc32)c1,inactive
8,O=S(=O)(O)c1cccc2cccc(Nc3ccccc3)c12,inactive
9,CCN(C(=O)COC(=O)c1nc2nc(C)cc(C)n2n1)C1CCCCC1,inactive
10,NC(=O)c1ccc(NC(=O)C2COc3ccccc3O2)cc1 (stereo not drawn),inactive
11,COc1ccc(C(=O)c2ccsc2N)cc1,inactive
12,CCN(CC(=O)Nc1ccc(OC)cc1)C(=O)c1cc([N+](=O)[O-])ccc1N1CCOCC1,inactive
13,Cc1nn(Cc2c(F)c(F)c(F)c(F)c2F)c(C)c1NC(=O)c1ccnn1C,inactive
14,COc1cc(C(=S)N2CCN(c3cccc(Cl)c3)CC2)ccc1O,inactive
15,CC(=O)NC(C(=O)c1ccccc1)C(=O)c1ccccc1,inactive
16,CCc1ccc(N2CC(C(=O)OCC(=O)N(CC)c3c(N)n(Cc4ccccc4)c(=O)[nH]c3=O)CC2=O)cc1 (stereo not drawn),inactive
17,Cc1ccc(N2CC(C(=O)Nc3nnc(SCC(=O)Nc4nc(C)cs4)s3)CC2=O)cc1 (stereo not drawn),inactive
18,COc1ccc(OC2CCN(S(=O)(=O)c3ccc(OC)cc3)CC2)cc1,inactive
19,CC(C)CC(=O)Nc1nnc(CSCc2ccc(F)cc2)s1,inactive
20,COc1cc(C(=O)O)cc(NC(=O)c2ccco2)c1OC,inactive
21,COC(=O)c1ccc(OCC(O)CN2CCC(C)CC2)cc1 (stereo not drawn),inactive
22,CCc1sc(C(=O)NNC(=O)CNC(=O)c2ccccc2F)cc1C,inactive
23,Cc1ccc2cccc(OCC(=O)NCCC3=CCCCC3)c2n1,inactive
24,COc1ccc(C)cc1NC(=O)C(OC(=O)c1cnccn1)c1ccccc1 (stereo not drawn),inactive
